Assay [1] is described as follows: qHTS profiling of the MIPE4 collection as inhibitors of Plasmodium falciparum (3D7) proliferation (AID 743344).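 Further: scaled between DMSO vehicle wells and 0.29 µM artemisinin as full inhibition.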 The note with it: P. falciparum 3D7 in erythrocytes, SYBR Green DNA fluorescence, 72 h; at 28.5 µM unless noted. A digest of the protocol: (§1)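 Erythrocytes infected with P. falciparum (0.3% parasitemia, 2.5% hematocrit) incubated with compounds 72 h at 37 C, 5% CO2. Lysis with saponin/Triton buffer containing SYBR Green I, overnight at room temperature in the dark; DNA fluorescence (485/535 nm) normalised to 0.29 uM artemisinin and DMSO.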
(Quantitative high-throughput screening tests each substance at several concentrations.)

A short description of assay [2]: qHTS profiling of the MIPE4 collection as inhibitors of Plasmodium falciparum (DD2) proliferation (AID 743345). The note with it: P. falciparum Dd2 in erythrocytes, SYBR Green DNA, 72 h; at 28.5 µM unless noted. The method in brief:
as §1

The nature of assay [3]: qHTS profiling of the MIPE4 collection as inhibitors of Plasmodium falciparum (DD2) proliferation (Rep 2) (AID 743346). The note with it: P. falciparum Dd2 in erythrocytes, SYBR Green DNA, 72 h; at 28.5 µM unless noted. A digest of the protocol:
as §1

The nature of assay [4]: High-throughput drug toxicity screening in the BPDCN cell line Gen2.2 (AID 1224824).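 Further: cells exposed to compounds for 48 h before reading.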 The note with it: Gen2.2 BPDCN cells; at 45.8 µM (top of the series) unless noted. A digest of the protocol: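 Gen2.2 cells, 500 per well in phenol red-free RPMI with 10% FBS, exposed to compounds 48 h at 37 C, 5% CO2; viability by CellTiter-Glo luminescence. Percent activity scaled to DMSO (100%) and 9.2 uM bortezomib final (0%).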

The nature of assay [5]: qHTS profiling for inhibitors of Plasmodium falciparum (3D7) proliferation (AID 743322).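 Further: infected erythrocytes exposed to compound for 72 h before lysis; 100% = DMSO vehicle wells and 0% = 0.29 µM artemisinin.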 The note with it: P. falciparum 3D7 proliferation; at 28.7 µM (top of the series). A digest of the protocol: as §1
The nature of assay [6]: qHTS profiling for inhibitors of Plasmodium falciparum (DD2) proliferation (AID 743323). The note with it: lower = more inhibition; at 28.7 µM (top of the series). A digest of the protocol: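 SYBR Green fluorescence (ex 485, em 535 nm) of lysed cultures gives parasite DNA content; wells normalized to artemisinin (0.29 uM) and DMSO controls. Infected red cells: 0.3% parasitemia, 2.5% hematocrit, 72 h, 37 C.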

The nature of assay [7]: qHTS profiling of the MIPE4 collection as inhibitors of Plasmodium falciparum (HB3) proliferation (AID 743347).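 Further: plate controls were DMSO vehicle wells for no effect and artemisinin wells for full effect.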 The note with it: P. falciparum HB3 in erythrocytes, SYBR Green DNA, 72 h; at 28.5 µM unless noted. The method in brief:
as §1

Several values for one entry are separate records, joined by “and”; a condition that tells them apart may be missing. Equal entries are not always repeated.

`COc1cccc(N(C)C(=S)Oc2ccc3c(c2)CCCC3)n1` returned a parasite growth, % of DMSO control in assay [1] of 47.9%. Moreover, the parasite growth remaining, % of DMSO control (lower = more inhibition) in assay [2] worked out at 82.7%. Also, the parasite growth, % of control (lower = inhibition) in assay [3] came to 34.5%. Also, in assay [4], the cell viability, % of control (lower = more cytotoxic) is 245%.
For `COc1cc2nc(N3CCCN(C)CC3)nc(NC3CCN(Cc4ccccc4)CC3)c2cc1OC`, the remaining parasite growth % (stronger effect = lower value) in assay [5] was 0.848%. Besides, the activity, percent of control in assay [6] came out at 0.575%. Also, the parasite growth, % of DMSO control in assay [1] stood at 4.4%. Besides, the parasite growth remaining, % of DMSO control (lower = more inhibition) in assay [2] was determined as 6.59%. For the same compound, the parasite growth, % of control (lower = inhibition) in assay [3] was determined as 7.33%. For the same compound, in assay [7], the growth, % of control is 8.7%. The cell viability, % of control (lower = more cytotoxic) in assay [4] worked out at 9.38%.
In assay [1], `CC[C@H](NC(C)C)[C@H](O)c1ccc(O)c2[nH]c(=O)ccc12` had a parasite growth, % of DMSO control of 96.3%. Also, the parasite growth remaining, % of DMSO control (lower = more inhibition) in assay [2] turned out to be 107%. In addition, the parasite growth, % of control (lower = inhibition) in assay [3] turned out to be 92.5%. Besides, the cell viability, % of control (lower = more cytotoxic) in assay [4] turned out to be 160%.
Compound `NC(=O)c1ccc2[nH]ccc2c1` came in with a parasite growth, % of DMSO control in assay [1] of 98%. In addition, in assay [2], the parasite growth remaining, % of DMSO control (lower = more inhibition) turned out to be 90.8%. For the same compound, the parasite growth, % of control (lower = inhibition) in assay [3] came out at 122%. In assay [7], this compound came in with a growth, % of control of 57.5%. Besides, the cell viability, % of control (lower = more cytotoxic) in assay [4] is 140%.
In turn, `CCCOc1ccc(C(=O)OCCN(CC)CC)cc1N` displayed a parasite growth, % of DMSO control in assay [1] of 100%. Also, the parasite growth remaining, % of DMSO control (lower = more inhibition) in assay [2] is 88.7%. In assay [3], the parasite growth, % of control (lower = inhibition) was determined as 111%. Moreover, in assay [4], the cell viability, % of control (lower = more cytotoxic) came to 177%.
In assay [1], `NC(=O)c1cccnc1` yielded a parasite growth, % of DMSO control of 98.2%. The parasite growth remaining, % of DMSO control (lower = more inhibition) in assay [2] came out at 97.3%. In assay [3], the parasite growth, % of control (lower = inhibition) came to 122%. Also, the cell viability, % of control (lower = more cytotoxic) in assay [4] turned out to be 114%.
Regarding `C1CCC(C(CC2CCCCN2)C2CCCCC2)CC1` (centres undefined), the parasite growth, % of DMSO control in assay [1] was determined as 6.92%. In addition, the parasite growth remaining, % of DMSO control (lower = more inhibition) in assay [2] was found to be 7.9%. Besides, the parasite growth, % of control (lower = inhibition) in assay [3] turned out to be 7.73%. For the same compound, in assay [7], the growth, % of control is 1.94%. For the same compound, the cell viability, % of control (lower = more cytotoxic) in assay [4] worked out at 7.33%.
Regarding `CCn1cc(C(=O)O)c(=O)c2cc(F)c(N3CCNCC3)nc21`, the parasite growth, % of DMSO control in assay [1] was 35.6%. Moreover, the parasite growth remaining, % of DMSO control (lower = more inhibition) in assay [2] was 56.4%. Besides, the parasite growth, % of control (lower = inhibition) in assay [3] was determined as 53.9%. Besides, in assay [4], the cell viability, % of control (lower = more cytotoxic) was 194%.
`CCOC(=O)c1ccc(C#Cc2ccc3c(c2)C(C)(C)CCS3)nc1` yielded a parasite growth, % of DMSO control in assay [1] of 36.2%. Further, in assay [2], the parasite growth remaining, % of DMSO control (lower = more inhibition) worked out at 83.8%. In addition, the parasite growth, % of control (lower = inhibition) in assay [3] worked out at 29.1%. For the same compound, in assay [4], the cell viability, % of control (lower = more cytotoxic) was determined as 379%.
For `OCc1ccc(-c2nn(Cc3ccccc3)c3ccccc23)o1` the same measures were 74.2%, 85%, 73.7% and 199%.
In assay [1], `CNC1CCCN(c2c(F)cc3c(=O)c(C(=O)O)cn(C4CC4)c3c2OC)C1` (centres undefined) returned a parasite growth, % of DMSO control of 20.4%. The parasite growth remaining, % of DMSO control (lower = more inhibition) in assay [2] was 11.8%. The parasite growth, % of control (lower = inhibition) in assay [3] came to 8.93%. The compound also yielded a growth, % of control in assay [7] of 22.8%. Moreover, the cell viability, % of control (lower = more cytotoxic) in assay [4] was found to be 106%.
Take `NC1(c2ccc(-c3nc4ccn5c(=O)[nH]nc5c4cc3-c3ccccc3)cc2)CCC1`: in assay [5], the remaining parasite growth % (stronger effect = lower value) is 36.9% and -1.39%. Moreover, the activity, percent of control in assay [6] was 14.1% and -0.386%. For the same compound, the parasite growth, % of DMSO control in assay [1] was 5.65%. In assay [2], the parasite growth remaining, % of DMSO control (lower = more inhibition) is 17.9%. Besides, the parasite growth, % of control (lower = inhibition) in assay [3] was found to be 7.57%. In addition, the growth, % of control in assay [7] amounted to 8.07%. Also, the cell viability, % of control (lower = more cytotoxic) in assay [4] amounted to 7.66%.
In assay [1], `CC(C)Cn1cnc2c(N)nc3ccccc3c21` returned a parasite growth, % of DMSO control of 43.4%. In addition, in assay [2], the parasite growth remaining, % of DMSO control (lower = more inhibition) was determined as 74.5%. Also, the parasite growth, % of control (lower = inhibition) in assay [3] worked out at 32.3%. The cell viability, % of control (lower = more cytotoxic) in assay [4] amounted to 11.8%.
With `CN1CCN(c2c(F)cc3c(=O)c(C(=O)O)cn4c3c2OCN4C)CC1`, the parasite growth, % of DMSO control in assay [1] is 90.8%. Further, the parasite growth remaining, % of DMSO control (lower = more inhibition) in assay [2] was 95.5%. Moreover, in assay [3], the parasite growth, % of control (lower = inhibition) turned out to be 77.3%. Also, the growth, % of control in assay [7] was 73.2%. In addition, the cell viability, % of control (lower = more cytotoxic) in assay [4] is 170%.
The corresponding values for `CC(=O)[C@H]1CC[C@H]2[C@@H]3CC=C4C[C@@H](O)CC[C@]4(C)[C@H]3CC[C@]12C` are 89.9%, 88.9%, 85.3%, 65.7% and 106%.
The compound `Cc1onc(-c2ccccc2Cl)c1C(=O)N[C@@H]1C(=O)N2[C@@H]1SC(C)(C)[C@@H]2C(=O)O` registered a parasite growth, % of DMSO control in assay [1] of 86.7%. In addition, in assay [2], the parasite growth remaining, % of DMSO control (lower = more inhibition) was found to be 94.6%. Further, in assay [3], the parasite growth, % of control (lower = inhibition) was found to be 79%. In addition, the cell viability, % of control (lower = more cytotoxic) in assay [4] amounted to 168%.
In turn, `NCCCC(O)(P(=O)(O)O)P(=O)(O)O` registered a parasite growth, % of DMSO control in assay [1] of 96%. Besides, the parasite growth remaining, % of DMSO control (lower = more inhibition) in assay [2] came to 107%. For the same compound, the parasite growth, % of control (lower = inhibition) in assay [3] worked out at 114%. In assay [4], the cell viability, % of control (lower = more cytotoxic) was found to be 169%.

Values taken from PubChem BioAssay (NCATS).
